# Data reported in PubChem BioAssay (EPA / NIEHS).
# Results filed as inconclusive are left out. Where a structure was tested more than once in an assay, its records may differ in their call. Active and inactive are the calls of the source. The calls were made as follows, unless noted: active = hit-call score of the fitted dose curve at least 0.9, where 1 is the maximum; inactive = score below 0.9.
# Assays:
# [1] = TAMU_PeakParms_SingleDonor1434_Asystole: Texas A&M University (TAMU) 1.5-hr Human Induced Pluripotent Stem Cell (iPSC)-derived Cardiomyocytes Calcium (Ca+2) Flux Assay for Cardiotoxicity: Asystole (quiescence of beating) (AID 2284328; active = hit-call score of the fitted dose curve at least 0.9, where 1 is the maximum)
# In short: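 Human iPSC-derived cardiomyocytes (donor 1434) were exposed to 0.2, 1, 10 and 100 uM compound in 0.5% DMSO for 90 min at 37C. Ca2+-dye fluorescence gave average peak frequency; POD is EC95, a 95% beat-rate drop versus DMSO.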
# IYD (gene 389434) = test: CCTE_GLTED_hIYD: CCTE's human Iodotyrosine Deiodinase (xIYD) Inhibition Assay, Great Lakes Toxicology and Ecology Division (GLTED) Lab (AID 2284317; active = hit-call score of the fitted dose curve at least 0.9, where 1 is the maximum;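 also: cell-free human IYD enzyme made in baculovirus insect cells; iodide freed from monoiodotyrosine measured by cerium arsenite color change at 420 nm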)
# In short: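 Cell-free; baculovirus/insect-cell hIYD + MIT substrate + chemical, 3 h. Dowex column cleanup, then Ce4+/As3+ Sandell-Kolthoff read at A420 nm. Triplicate plates; normalized to 3-nitro-L-tyrosine (positive) and DMSO/NaOH (solvent).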
# [2] = system: Brachyury (BRA) Protein Expression, Deisenroth Lab, TBXT (gene 6862); test: CCTE_Deisenroth_DEVTOX-GLR_legacy_Bra: (Legacy) CCTE's DevTox GLR-Endo Assay Evaluation of Brachyury (BRA) Protein Expression, Deisenroth Lab (AID 2284329)
# In short: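 High-content imaging of fixed RUES2-GLR cells after a 48-hour differentiation with two compound exposures yields percent cells whose Bra signal exceeds pluripotent control median by 5x BMAD; values are baseline-corrected to DMSO.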
# [3] = CCTE_Deisenroth_5AR_NBTE_donor: CCTE's 5alpha-reductase NanoBRET Target Engagement Assay […], Deisenroth Lab (AID 2284319); settings: actives raise or lower the signal
# In short: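 In this secondary endpoint, donor luminescence from SRD5A2-NanoLuc in transfected HEK293T flags artifacts. Test chemical (10 nM - 29.9 uM) is present five hours, tracer the last two; mock-tracer wells run plate-matched; data fitted bidirectionally against DMSO.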
# [4] = CCTE_Deisenroth_5AR_NBTE_acceptor: CCTE's 5alpha-reductase NanoBRET Target Engagement Assay - Autofluorescence Screen, Deisenroth Lab (AID 2284321); settings: actives raise or lower the signal;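 also: compound fluorescence in the acceptor channel under 460 nm excitation flags autofluorescence artifacts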
# In short: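 Using three independent plate-reader runs, nominal 100 uM chemicals were checked for intrinsic fluorescence (ex 460 nm). DMSO defined the baseline for bidirectional fitting.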
# [5] = VALA_TUBIPS_Antagonist_TubuleLength: VALA Sciences human iPS-derived Endothelial Tubule Formation (TUBIPS) Antagonist Assay (AID 2284313; active = hit-call score of the fitted dose curve at least 0.9, where 1 is the maximum)
# Experimental: VALA_TUBIPS_Agonist is a cell-based, multiplexed assay that uses human iPS-derived endothelial cells (iPSC). Measurements were taken 72 hours after chemical dosing in a 96-well plate.VALA_TUBIPS_Antagonist_TubuleLength is the one of two assay components measured from the VALA_TUBIPS_Antagonist assay. It is designed to make measurements of tubulogenesis, a form of morphology reporter, as detected with fluorescence intensity signals by HCS Fluorescent Imaging technology. This VALA_TUBIPS_Antagonist assay was designed to detect chemical suppression of tubulogenesis, i.e. antagonism.Data from the assay component VALA_TUBIPS_Antagonist_TubuleLength was analyzed at the endpoint, VALA_TUBIPS_Antagonist_TubuleLength, in the positive analysis fitting direction relative to DMSO as the negative control and baseline of activity. Using a type of morphology reporter, loss-of-signal activity can be used to understand developmental effects. To generalize the intended target to other relatable targets, this assay endpoint is annotated to the neurodevelopment intended target family, where the subfamily is tubulogenesis.
# This HUVEC-HDF assay was designed to detect chemical suppression of tubulogenesis, i.e. antagonism. […]
# [6] = VALA_MIGHUV2_CellCount: Viability Assessment in the VALA Sciences human Umbilical Vein Endothelial Cell Migration (MIGHUV) Assay, Area of Scratch Wound after Recovery (AID 2284314; active = hit-call score of the fitted dose curve at least 0.9, where 1 is the maximum)
# In short: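 Viability read-out: Hoechst-stained nuclei counted by fluorescence imaging after a 24 h recovery period in fixed, scratched HUVEC plates. Compound was dosed within 30 min of scratching at six concentrations (triplicate); DMSO at 0.1 % served as baseline.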
# [7] = CCTE_Mundy_HCI_iCellGluta_NOG_NeuriteLength: CCTE's Neurite Outgrowth Assay in iCellGluta cells for Neurite Length, Mundy Lab (AID 2284318; active = hit-call score of the fitted dose curve at least 0.9, where 1 is the maximum)
# In short: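 Automated high-content imaging of betaIII-tubulin (Alexa Fluor-488) and Hoechst-stained cells gave neurite length, normalized to the DMSO baseline.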
# [8] = VALA_MIGHUV2_Bcatenin: VALA Sciences human Umbilical Vein Endothelial Cell Migration (MIGHUV) Assay, Nuclear Translocation of beta-Catenin after Recovery (AID 2284315; active = hit-call score of the fitted dose curve at least 0.9, where 1 is the maximum)
# In short: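 Nuclear beta-catenin imaged by immunofluorescence with Hoechst counterstain in fixed HUVEC, 24 h after scratch wounding and chemical addition. Six-point concentration-response in triplicate; activity scored as signal increase over 0.1% DMSO vehicle.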
# [9] = VALA_MIGHUV2_WoundArea: VALA Sciences human Umbilical Vein Endothelial Cell Migration (MIGHUV) Assay, Area of Scratch Wound after Recovery (AID 2284316; active = hit-call score of the fitted dose curve at least 0.9, where 1 is the maximum)
# In short: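 Wound-area endpoint read by fluorescence imaging of Hoechst-stained nuclei after a 24 h recovery period following scratch of HUVEC monolayers (9000 cells/well). Chemicals dosed within 30 min post-scratch, triplicate 6-point series, 0.1% DMSO vehicle; Cytochalasin D positive control.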
smiles,measurement,setting,value
CCCOC(=O)c1cc(O)c(O)c(O)c1,outcome,[1],inactive
CC(C)(c1cc(Br)c(O)c(Br)c1)c1cc(Br)c(O)c(Br)c1,AC50,IYD (gene 389434),66.2 µM (active)
same,outcome,[1],inactive
CC/C(=C(/CC)c1ccc(O)cc1)c1ccc(O)cc1,outcome,[1],inactive
same,AC50,[2],1.3 µM (active)
NCc1cccc(C2CCN(C(=O)c3ccc(C#Cc4ccccc4F)o3)CC2)c1,outcome,[3],inactive
same,outcome,[4],inactive
c1ccc2ccccc2c1,outcome,[1],inactive
CO[C@H]1/C=C/O[C@@]2(C)Oc3c(C)c(O)c4c(O)c(c(/C=N/N5CCN(C)CC5)c(O)c4c3C2=O)NC(=O)/C(C)=C\C=C\[C@H](C)[C@H](O)[C@@H](C)[C@@H](O)[C@@H](C)[C@H](OC(C)=O)[C@@H]1C,AC50,[3],50 µM (active)
same,outcome,[4],inactive
same,AC50,[2],89.7 µM (active)
O=C(Nc1ccc(Cl)cc1)Nc1ccc(Cl)c(Cl)c1,outcome,[5],inactive
same,outcome,[6],inactive
CN1C(=O)CC[C@H]1c1cccnc1,outcome,[3],inactive
same,outcome,[4],inactive
O=C1O[C@H]([C@@H](O)CO)C(O)=C1O,outcome,[7],inactive
CCCCOC(=O)c1ccc(O)cc1,AC50,[2],100 µM (active)
CC(C)(C)c1csc(-c2cc3cc(OCc4ccccc4CC(=O)O)ccc3o2)n1,AC50,IYD (gene 389434),68.7 µM (active)
O=C(O)Cc1cc(I)c(Oc2ccc(O)c(I)c2)c(I)c1,AC50,[3],28.2 µM (active)
same,AC50,[4],14.3 µM (active)
CCCCCCCCCCCC[N+](C)(C)C,outcome,IYD (gene 389434),inactive
COc1cc(C(=O)NC2CCN(C)CC2)ccc1Nc1ncc2c(n1)N(C1CCCC1)CC(F)(F)C(=O)N2C,outcome,[3],inactive
same,outcome,[4],inactive
Cc1oc2c(NC(=O)c3c(Cl)cccc3Cl)cccc2c1C(C)(C)O,outcome,IYD (gene 389434),inactive
CCCCCCCCCCCO,outcome,[3],inactive
same,outcome,[4],inactive
O=c1c(-c2ccc(O)cc2)coc2cc(O)cc(O)c12,outcome,IYD (gene 389434),inactive
same,outcome,[3],inactive
same,outcome,[4],inactive
CCCCCCCCOC(=O)c1cc(O)c(O)c(O)c1,outcome,[5],inactive
same,outcome,[6],inactive
same,AC50,[8],79.9 µM (active)
same,outcome,[9],inactive
same,AC50,IYD (gene 389434),77 µM (active)
same,AC50,[3],74.7 µM (active)
same,AC50,[4],61.4 µM (active)
Clc1cc(Cl)c2c(c1)N=C1CCCCCN1C2,outcome,IYD (gene 389434),inactive
O=c1[nH]sc2ccccc12,AC50,[3],81.2 µM (active)
same,AC50,[4],82.8 µM (active)
CCOC(=O)O[C@H](C)OC(=O)c1ccc2c(c1)cc(C(=O)NC1CCN(C(C)C)CC1)n2Cc1cc(-c2ccc(Cl)s2)on1,AC50,IYD (gene 389434),56.4 µM (active)
CN(C)c1ccc(C(=C2C=CC(=[N+](C)C)C=C2)c2ccc(N(C)C)cc2)cc1,outcome,IYD (gene 389434),inactive
same,AC50,[3],12.6 µM (active)
same,AC50,[4],4.78 µM (active)
same,AC50,[1],0.589 µM (active)
CCN(Cc1cccc(S(=O)(=O)O)c1)c1ccc(C(=C2C=CC(=[N+](CC)Cc3cccc(S(=O)(=O)O)c3)C=C2)c2ccccc2S(=O)(=O)[O-])cc1,AC50,IYD (gene 389434),100 µM (active)
same,outcome,[3],inactive
same,AC50,[4],21.7 µM (active)
CN(C[C@@H](CC[N+]12CCC(C3CCCCC3)(CC1)CC2)c1ccc(Cl)c(Cl)c1)C(=O)c1cc(C(F)(F)F)cc(C(F)(F)F)c1,AC50,IYD (gene 389434),45.2 µM (active)
same,AC50,[3],19.7 µM (active)
same,AC50,[4],16.1 µM (active)
CCN(CC)C(=O)c1cc(S(=O)(=O)Cc2ccccc2)c(N2CCC(c3ccccc3)CC2)cc1N(CC)CCN(C)C,AC50,[3],10 µM (active)
same,outcome,[3],inactive
same,outcome,[4],inactive
OCCO,outcome,[2],inactive
CN1C(=O)N(c2ccccc2Br)Cc2cnc(Nc3ccc4c(c3)OCC(CO)O4)nc21 (stereo unspecified),outcome,[3],inactive
same,outcome,[4],inactive
